Experimental data from PubChem BioAssay (NCATS).
Several values for one entry are separate records, joined by “and”; a condition that tells them apart may be missing. Equal entries are not always repeated. Results filed as inconclusive are left out. Some compounds were tested as several samples or in several runs, with calls that do not always agree. Activity calls are given as the source filed them. The call rests on the fitted dose curve; in most records, active means well fitted inhibition curve with a large enough effect; inconclusive means small, poorly fitted or top-dose-only effect; inactive means flat fitted curve, though single readings scatter.

Key:
[1] = test system: CRL-7250; test: Cytotoxic Profiling of Annotated Libraries Using Quantitative High-Throughput Screening (AID 1296008); conditions: Five cell lines viability, CellTiter-Glo ATP luminescence, 48-72 h; max response: stronger effect = lower value; further: potency means the concentration at half of the fitted maximal effect; on max response: on the % scale 0 is the no-effect control and ±100 the full control effect
How it was run: (§1)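 Cytotoxicity was measured as CellTiter-Glo ATP luminescence, read after 10 min at room temperature. Compound treatment of the cells lasted 48 or 72 hr at 37 degrees Celsius in a qHTS format.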

[2] = test system: HEK293; test: as above; conditions: Five cell lines viability, CellTiter-Glo ATP luminescence, 48-72 h; max response: stronger effect = lower value
How it was run: as §1

[3] = test system: HaCat; test: as above; conditions: Five cell lines viability, CellTiter-Glo ATP luminescence, 48-72 h; max response: stronger effect = lower value
How it was run: as §1

[4] = test system: KB-3-1; test: as above; conditions: Five cell lines viability, CellTiter-Glo ATP luminescence, 48-72 h; max response: stronger effect = lower value
How it was run: as §1

[5] = test system: NIH3T3; test: as above; conditions: Five cell lines viability, CellTiter-Glo ATP luminescence, 48-72 h; max response: stronger effect = lower value
How it was run: as §1

[6] = test system: HACAT; test: qHTS assay to identify novel small-molecules to repurpose for Merkel cell carcinoma treatment (AID 1296009); conditions: MCC and control cell lines, CellTiter-Glo viability, 72 h; at 44.8 µM (top of the series) unless noted
How it was run: (§2)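 Cell viability measured by CellTiter-Glo following 72 hr compound treatment at 37 degree celsius, with NPC and MIPE libraries tested in 8- and 11-point concentration series.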

[7] = test system: HEK293T; test: as above; conditions: MCC and control cell lines, CellTiter-Glo viability, 72 h; at 44.8 µM (top of the series) unless noted
How it was run: as §2
Further: nearly all actives have a fitted effect of over 60% in size.

CN(C)c1nc(Cc2ccc(NC(=O)c3ccc(C(F)(F)F)cc3)cc2)nc(N(C)C)c1CC(=O)O
inactive: outcome [1] | max response [2] 3.18% | outcome [2] | outcome [3] | max response [4] 4.62% | outcome [4] | max response [5] -4.49% and 4.34% | outcome [6] | outcome [7]

Clc1ccc(C2(c3ccc(-c4cn[nH]c4)cc3)CCNCC2)cc1
inactive: outcome [3] | outcome [6]
active: Potency [1] 3.72 µM and 7.31 µM | Potency [2] 5.26 µM and 10.3 µM | Potency [3] 13 µM | Potency [4] 16.6 µM and 16.4 µM

Cc1cnc(CNC(=O)c2c(=O)c3ccc(N4CCCN(C)CC4)nc3n3c2sc2ccccc23)cn1
inactive: max response [1] -36.5% and -21.3% | max response [3] -24.1%
active: Potency [2] 0.0512 µM

CC1=C(C(=O)Nc2cc3cn[nH]c3cc2F)C(c2ccc(C(F)(F)F)cc2)CC(=O)N1 (stereo unspecified)
inactive: max response [1] 1.25% | outcome [1] | outcome [2] | max response [3] 3.22% | outcome [3] | max response [4] 1.78% and 8.86% | max response [5] -7.07% | outcome [6] | outcome [7]

Cc1ccc2c(c1)c1c(n2CCc2ccc(C)nc2)CCN(C)C1
inactive: outcome [1] | max response [2] -7.19% | max response [3] -15.7% | outcome [3] | max response [4] 2.15% | max response [5] 1.43% | outcome [6]
active: Potency [2] 14.6 µM

CC[C@]1(O)C[C@H]2CN(CCC3=c4ccccc4=N[C]3[C@@](C(=O)OC)(c3cc4c(cc3OC)N(C)[C@H]3[C@@](O)(C(N)=O)[C@H](O)[C@]5(CC)C=CCN6CC[C@]43[C@@H]65)C2)C1
inactive: max response [3] -10.4%
active: Potency [1] 0.0935 µM | Potency [2] 0.0166 µM | Potency [4] 0.0059 µM

CCN1CCN(c2ccc(Nc3cc(N(C)C(=O)Nc4c(Cl)c(OC)cc(OC)c4Cl)ncn3)cc2)CC1
inactive: max response [3] 4.46% | max response [4] 8.02% | outcome [5]
active: Potency [1] 7.31 µM | Potency [2] 16.4 µM | Potency [3] 8.2 µM | Potency [4] 23.1 µM

CC(C)CNc1ccnc(NCc2csc(-c3ccccc3)n2)n1
active: Potency [1] 1.3 µM | Potency [2] 5.26 µM and 1.64 µM | Potency [3] 16.4 µM | Potency [4] 14.6 µM | Potency [5] 23.1 µM
inactive: max response [1] -19.9% | max response [3] -4.23% | max response [5] -17.2%

CC(C)(OCc1nn(Cc2ccccc2)c2ccccc12)C(=O)O
inactive: max response [1] 1.06% | outcome [1] | max response [2] 0.564% | outcome [2] | max response [3] 3.78% | outcome [3] | max response [4] 5.01% and 9.63% | max response [5] 2.54% and 3.58% | outcome [6] | outcome [7]

Cc1ccccc1-n1c(Cn2nc(-c3cccc(O)c3)c3c(N)ncnc32)nc2cccc(C)c2c1=O
active: Potency [1] 2.64 µM
inactive: outcome [1] | outcome [3] | max response [4] 4.26% and -1.18% | max response [5] -4.97% | outcome [5] | outcome [6]

CC(O)=C(C#N)C(=O)Nc1ccc(C(F)(F)F)cc1
active: Potency [2] 11.8 µM
inactive: max response [1] -8.07% | max response [3] -27.6%

Cc1ccc(NC(=O)c2ccc(CN3CCN(C)CC3)cc2)cc1Nc1nc(-c2cccnc2)cs1
active: Potency [2] 8.33 µM
inactive: max response [1] -52.7% | max response [3] -8.86% | max response [4] -13.9%

COc1cc2nccc(Oc3ccc(NC(=O)Nc4ccc(F)cc4F)c(F)c3)c2cc1OC
inactive: max response [1] -18.7%

CN1c2ccccc2C(=O)N2CCc3c([nH]c4ccccc34)C21 (stereo unspecified)
active: Potency [2] 1.64 µM | Potency [4] 5.17 µM
inactive: max response [1] 4.95% | max response [2] -2.28% | max response [3] -3.12% | max response [4] 1.03% | max response [5] -8.68%

Nc1ccc(-c2ccc3ncc4ccc(=O)n(-c5cccc(C(F)(F)F)c5)c4c3c2)cn1
inactive: max response [1] -76.7%
active: Potency [1] 0.0461 µM | Potency [3] 2.64 µM and 2.91 µM | Potency [4] 4.2 nM and 65.1 nM | Potency [5] 20.9 nM and 103 nM

Cc1cnc(-c2cc(N3CCN(C(=O)CCS(C)(=O)=O)CC3)ncc2Cl)c(C)c1
inactive: max response [1] 2.67% | outcome [1] | max response [2] 2.19% | outcome [2] | outcome [3] | max response [4] 3.56% and 2.16% | outcome [5] | outcome [6] | outcome [7]

COC(=O)N1CCN(Cc2cccc(NC(=O)Nc3ccc(C)nc3)c2F)CC1
inactive: max response [1] -17.2% | outcome [1] | max response [3] 3.64% and 2.27% | max response [4] -23.5% | max response [5] -1.49% | outcome [5]
